This is a sample that favours compounds with a hit; in the whole collection about 4% have one here.
Beta apoptosis: blocks beta cell apoptosis | INS-1E cytokine-induced death, ATP luminescence, 48 h; percent of positive-control rescue, neutral wells zero | protection from apoptosis, % (test concentration not listed) | actives 0.8% (n = 300,000);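 active = Every replicate reaches about 75%, or at least half do and their mean reaches it too, limit read from the data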;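 note: 0% = cytokine-treated negative control wells and 100% = positive control rescue; higher means more ATP so stronger rescue from cytokine killing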
Jurkat NFkB inh: lowers PMA/ionomycin-induced NF-kB signal in Jurkat cells. PMA/ionomycin-induced NF-kB luciferase reporter, luminescence. inhibition, % at 4 µM. actives 0.53% (n = 330,000). AID 435003; in the data active = inhibition above about 50%
Mdm2-MdmX inh: inhibitors of human Mdm2/MdmX interaction. O15151+Q00987. SaOS-2 split-luciferase Mdm2/MdmX complementation, luminescence. inhibition, % at 8 µM. actives 3% (n = 330,000). AID 485346;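 active = inhibition of at least 50% at 8 µM in the primary screen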
Target sequence (O15151 whole entry, looked up): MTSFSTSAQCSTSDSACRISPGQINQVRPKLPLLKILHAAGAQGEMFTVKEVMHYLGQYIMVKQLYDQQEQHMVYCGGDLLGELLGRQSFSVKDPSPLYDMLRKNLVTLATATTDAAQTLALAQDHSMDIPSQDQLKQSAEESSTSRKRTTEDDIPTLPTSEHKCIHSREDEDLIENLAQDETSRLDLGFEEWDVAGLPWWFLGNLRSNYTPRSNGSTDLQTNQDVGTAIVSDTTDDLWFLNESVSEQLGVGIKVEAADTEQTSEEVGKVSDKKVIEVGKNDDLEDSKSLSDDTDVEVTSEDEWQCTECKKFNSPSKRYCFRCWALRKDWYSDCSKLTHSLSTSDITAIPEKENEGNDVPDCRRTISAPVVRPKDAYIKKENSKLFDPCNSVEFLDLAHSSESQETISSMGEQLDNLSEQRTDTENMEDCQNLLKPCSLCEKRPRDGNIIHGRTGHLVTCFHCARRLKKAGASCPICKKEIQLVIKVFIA
Target sequence (Q00987 whole entry, looked up): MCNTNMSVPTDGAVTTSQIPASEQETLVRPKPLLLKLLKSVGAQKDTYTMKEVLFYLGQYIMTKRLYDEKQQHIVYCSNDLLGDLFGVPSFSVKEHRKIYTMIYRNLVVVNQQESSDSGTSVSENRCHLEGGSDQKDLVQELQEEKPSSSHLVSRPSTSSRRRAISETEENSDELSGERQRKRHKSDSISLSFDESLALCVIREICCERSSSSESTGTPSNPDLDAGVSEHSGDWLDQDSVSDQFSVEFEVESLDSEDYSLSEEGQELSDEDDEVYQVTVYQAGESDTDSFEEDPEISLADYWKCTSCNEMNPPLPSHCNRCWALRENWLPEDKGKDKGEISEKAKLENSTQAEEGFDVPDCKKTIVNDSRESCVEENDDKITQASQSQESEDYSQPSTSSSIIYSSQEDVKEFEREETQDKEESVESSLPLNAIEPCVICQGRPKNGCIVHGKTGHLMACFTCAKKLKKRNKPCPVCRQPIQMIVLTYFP
Gli-Sufu block: blocks Gli-Sufu signaling in a luciferase reporter | inhibition, % at 5 µM | Sufu-KO-LIGHT fibroblasts, Gli luciferase reporter luminescence | actives 0.74% (n = 340,000) | AID 588413;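 active = inhibition above about 55%, limit read from the data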;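 note: 0% = DMSO-treated cells and 100% = wells with medium but no cells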
697 NFkB inh: lowers PMA/ionomycin-induced NF-kB signal in 697 B cells; 697 B-cell NF-kB luciferase reporter, 16 h; inhibition, % at 4 µM; actives 0.33% (n = 330,000); in the data active = inhibition above about 35%
Mdm2-MdmX conf: human Mdm2/MdmX binding inhibition, confirmed. shares compounds with Mdm2-MdmX inh. luminescent assay. inhibition, % at 8 µM. actives 55% (n = 10,000). AID 489028; in the data active = inhibition above about 40%
FLuc counter: counter-screen for Mdm2/MdmX inhibitors: full-length luciferase; shares compounds with Mdm2-MdmX inh; SaOS-2 full-length luciferase counterscreen, luminescence; inhibition, % at 8 µM; actives 77% (n = 6,200); AID 504607;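 active = mean inhibition at 8 µM reaching about 37%, which flags the compound as non-specific, limit read from the data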;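 note: p53-null SaOS-2 cells with luciferase driven by a doxycycline-inducible promoter; compound on cells about two nights before reading with doxycycline added after day one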
An asterisk follows results filed as active; x = not tested or not shown.

SMILES | Beta apoptosis | Jurkat NFkB inh | Mdm2-MdmX inh | Gli-Sufu block | 697 NFkB inh | Mdm2-MdmX conf | FLuc counter
COc1cc(OC)c2c(-c3cccc(-c4ccc(OC)c(OC)c4)c3)cc(=O)oc2c1 | x | x | 62.7* | 46.9 | -28.5 | 52.4* | 86.2*
COc1ccc(CN2C(=O)N(c3ccccc3)C(=O)C2CC(=O)Nc2ccccc2)cc1OC (centres undefined) | 1.2 | -9.5 | -7.0 | -5.6 | 9.9 | x | x
O=C(c1cccc(Cl)c1)c1nn(-c2ccccc2)c(=O)cc1C(F)(F)F | 106.8* | 1.4 | 77.3* | 0.7 | -7.8 | 32.2 | x
Cc1ccccc1N=C1SCCN1C(=O)CN1C(=O)NC2(CCCC2)C1=O | -7.4 | 13.5 | 14.1 | -9.4 | 7.1 | x | x
Cc1nc2ccccc2c(=O)n1/N=C/c1c(O)ccc2oc3c(c12)CCCC3 | 92.7* | 22.1 | 63.3* | -13.9 | 5.6 | 37.9 | 49.6*
O=C(NC(NC1CCS(=O)(=O)C1)C(=O)c1cccs1)c1ccccc1 (centres undefined) | 2.1 | -2.9 | -3.2 | -18.9 | 13.0 | x | x
Cc1ccc(C)c2sc(N3CCN(C(=O)c4ccc([N+](=O)[O-])o4)CC3)nc12 | 19.5 | 45.0 | 90.2* | 42.3 | -12.5 | 50.8* | 54.9*
N#CC1=C2SCC(O)(c3ccccc3)N2C(=O)CC1c1ccccc1 (centres undefined) | 15.1 | 48.6 | 76.3* | 27.4 | -42.4 | 73.8* | 57.7*
C=CC[C@H](CC(=O)N(CCO)Cc1ccccc1)C(=O)NC[C@H](OC(=O)[C@@H](CC=C)Cc1ccc(F)cc1)c1ccccc1 | 13.0 | 13.0 | 70.7* | 5.0 | 8.8 | 39.0 | x
COc1ccc(/C=C2\SC(=S)N(CCC(=O)NCCc3ccc(O)cc3)C2=O)cc1 | -9.9 | 11.8 | 78.6* | 4.2 | 17.9 | 71.1* | 27.4
Cc1sc(NC(=O)c2ccco2)c(C(c2cccnc2)N2CCN(c3ccc(F)cc3)CC2)c1C (centres undefined) | 29.5 | 38.3 | 45.1 | 39.5 | 28.8 | x | x
Cc1ccccc1C(=O)c1cccn1CC(=O)NCCCN1CCCCC1 | -3.5 | -3.9 | 11.9 | 5.9 | -20.0 | x | x
Cn1c(SCC(=O)NCc2ccc(F)cc2)nc2c([nH]c3ccccc32)c1=O | -1.3 | -11.2 | 75.3* | x | 0.0 | -8.3 | x
CCCC1(CCC)NC(=O)N(CC(=O)Nc2ccc(Cl)c(S(=O)(=O)N3CCOCC3)c2)C1=O | 1.7 | 19.5 | 26.4 | 1.9 | -26.6 | x | x
CCn1c(SCC(=O)Nc2cc(C)on2)nc2c(c1=O)SCC2 | -9.2 | 2.9 | 41.5 | -3.9 | -11.1 | x | x
COc1ccc(-c2cc(C(F)(F)F)nc(S(=O)(=O)CCCC(=O)Nc3cccc(O)c3)n2)cc1OC | x | 4.3 | 73.1* | -0.1 | -20.6 | 35.5 | x
Cc1cc(OCC(=O)Nc2nccs2)c2c(C)cc(=O)oc2c1 | -0.5 | 9.8 | 90.3* | 5.3 | 15.2 | 0.7 | x
O=C1c2ccccc2C(=O)c2c1oc(C(F)(F)F)c2C(=O)c1ccccc1 | 122.5* | 18.8 | 84.4* | -11.4 | -4.4 | 81.5* | 49.6*
CCc1ccc(C(=O)Nc2nc3ccccc3[nH]2)cc1 | 44.2 | -30.0 | 55.8* | -32.8 | -152.5 | 52.1* | 72.4*
COc1ccc(NC(=O)CSc2nc3ccncc3[nH]2)c(OC)c1 | 1.8 | -2.0 | 4.0 | 4.7 | -21.4 | x | x
COC(=O)c1cc(C(=O)N2CCN(c3cccc(C)c3C)CC2)cc([N+](=O)[O-])c1 | 2.1 | 39.7 | 54.5* | 22.7 | -53.8 | 48.3* | 54.2*
CC1(C(=O)OCC(=O)NC(=O)c2ccccc2)CC1(Cl)Cl (centres undefined) | -3.7 | -9.7 | 16.3 | 12.3 | 0.9 | x | x
O=C(COC(=O)CCc1ccc(S(=O)(=O)N2CCOCC2)cc1)Nc1ccccc1[N+](=O)[O-] | -0.3 | -6.6 | -1.9 | -12.7 | -1.1 | x | x
CN(CC(=O)NCc1ccc(F)cc1)Cc1ccc(Br)cc1 | -6.4 | -8.1 | -12.3 | -13.3 | -8.0 | x | x
Cc1ccc(OC(=O)c2oc3ccc(F)cc3c2C)c(C)c1 | 55.3 | 45.6 | 51.6* | -10.6 | 6.7 | -25.2 | x
SMILES | Beta apoptosis | Jurkat NFkB inh | Mdm2-MdmX inh | Gli-Sufu block | 697 NFkB inh | Mdm2-MdmX conf | FLuc counter
Cc1cc(/C=C(\C#N)C(=O)N2CCOCC2)c(C)n1C1CCCC1 | 1.1 | -88.6 | 63.7* | 7.7 | -176.5 | 68.4* | 158.5*
CCc1nn(CC(=O)NCc2ccccc2Cl)c(=O)c2cccn12 | -8.6 | 8.2 | 32.1 | -1.8 | -7.5 | x | x
Cc1nnc(SCC(=O)N2CCC(c3noc4ccc(F)cc34)CC2)s1 | -19.3 | 7.8 | 77.8* | -5.3 | 4.3 | 69.0* | 19.8
Cc1cccc(NC(=O)c2nc[nH]c2C(=O)N[C@H](C)c2ccccc2)c1 | 1.7 | -11.0 | 56.7* | 3.8 | -9.4 | 37.8 | 49.6*
CC(=O)c1ccccc1-c1csc2ncnc(Sc3nnnn3C)c12 | -34.7 | -19.5 | 32.2 | 35.3 | -78.3 | x | x
COCCCn1cnnc1SCc1nc2sc(C(C)=O)c(C)c2c(=O)[nH]1 | -5.3 | 1.8 | -7.0 | 7.2 | 20.5 | x | x
CCn1c(SCC(=O)Nc2cc(C)on2)nc2c([nH]c3ccccc32)c1=O | 26.2 | 4.1 | 64.8* | 9.0 | 6.0 | 25.7 | x
CCc1noc(C)c1C(=O)N1CCN(c2cccc(C)c2C)CC1 | -1.4 | -0.1 | 15.2 | 5.7 | -10.2 | x | x
COc1ccc(C(=O)NCC(=O)c2ccccc2)cc1 | -1.7 | -113.2 | -29.0 | -19.3 | -122.4 | x | x
CC(C(=O)N(C)C1CCS(=O)(=O)C1)N1C(=O)/C(=C/c2ccc(F)cc2)SC1=S (centres undefined) | -10.8 | 7.8 | 35.5 | 8.8 | -29.0 | x | x
COc1ccc(/C=C2/Sc3ccc(C(=O)NCCCN4CCOCC4)cc3NC2=O)cc1OC | x | -15.8 | 75.8* | 25.2 | -0.8 | 19.1 | x
COC(=O)C1CCN(S(=O)(=O)c2cc3c4c(c2)CCN4C(=O)CC3)CC1 | x | -7.4 | -2.0 | 4.4 | -23.4 | x | x
COc1ccc(S(=O)(=O)N(C)C[C@H]2Oc3ccc(NC(=O)C4CC4)cc3C(=O)N([C@H](C)CO)C[C@@H]2C)cc1 | 2.4 | 17.4 | 9.3 | 8.4 | 22.6 | x | x
CSc1ccc(CN(C)C(=O)c2cc3ccccc3o2)cc1 | -1.8 | -8.5 | -1.0 | 7.6 | 9.3 | x | x
COc1cc([N+](=O)[O-])cc(/C=N/NC(=O)c2cccnc2)c1O | -7.5 | 3.0 | 55.5* | 7.2 | 21.9 | 52.4* | 51.0*
Cc1cccc(-c2nnc(SCC#N)n2-c2cccc(Cl)c2)c1 | 4.1 | 8.6 | 8.5 | 0.4 | -23.4 | x | x
COc1ccc(/C(C)=N/NC(=O)c2nnn(-c3nonc3N)c2-c2cccs2)cc1 | -0.7 | -17.9 | 59.5* | x | -10.4 | -1.7 | x
Cc1noc(C)c1COc1ccccc1C(=O)NCCc1ccc(S(N)(=O)=O)cc1 | 0.5 | 6.1 | 17.6 | -6.7 | 18.1 | x | x
CC1CCC(C(C)C)C(OC(=O)COC(=O)c2ccc(N)cc2)C1 (centres undefined) | 7.5 | -0.2 | 20.6 | 8.8 | 25.6 | x | x
